# Laboratory results: PubChem BioAssay AID588496 (NMMLSC, 2011)
# The other results are listed elsewhere or left out. Calls of active or inactive are those of the source.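 The calls were made as follows: active = compounds that dim the fluorescent label, raw bead signal shifting by over 33 units between lowest and highest dose; inactive = the rest.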
# Assay: quenchers of FAM-labeled RNA aptamer fluorescence, dose response, artefact control for GRK2 aptamer binding project, biochemical, powder set 1, flow cytometry (AID 588496)
# Conditions: Bead-bound FAM RNA aptamer fluorescence quenching; MCF span: fluorescence change max-min concentration, stronger effect = higher value; fluorescence ratio to DMSO: at 11.1 µM, stronger effect = lower value
Structure (SMILES),MCF span,fluorescence ratio to DMSO
O=C(CCS(=O)(=O)c1ccc(Br)cc1)NCCc1ccc(Cl)cc1,3.2,99% (inactive)
COc1ccc(Cl)cc1NC(=O)CCS(=O)(=O)c1ccc(Br)cc1,-1.1,98% (inactive)
